Test results reported in PubChem BioAssay (NCI).
Compounds without any hit were thinned out: in the full panel of roughly 79,000, 15% have a hit. Unmarked numbers belong to inactive results. Activity calls are given as the source filed them. Rule as the data show it: active = growth inhibition above about 70%; inactive = the rest.

Columns and labels:
[1] = NCI Yeast Anticancer Drug Screen. Data for the rad50 strain (AID 155);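 also: 0% = growth of vehicle-only cultures of the same strain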; conditions: S. cerevisiae rad50 strain growth inhibition, stronger effect = higher value
Procedure, shortened: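 Cells are treated with compound, grown, and their growth is then scored against vehicle-only cultures of the same repair-deficient yeast strain.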

[2] = NCI Yeast Anticancer Drug Screen. Data for the mec2-1 strain (AID 157); conditions: S. cerevisiae mec2-1 strain, stronger effect = higher value
Procedure, shortened: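 Using mec2-1 yeast: add compound, measure growth, express inhibition versus vehicle-treated cultures.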

[3] = NCI Yeast Anticancer Drug Screen. Data for the sgs1 mgt1 strain (AID 161);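 also: 0% = growth of cultures given vehicle only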; conditions: S. cerevisiae sgs1 mgt1 strain, stronger effect = higher value
Procedure, shortened: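 This yeast growth screen uses a strain with defined DNA-repair lesions; compound-treated growth is compared with vehicle-treated growth.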

[4] = NCI Yeast Anticancer Drug Screen. Data for the cln2 rad14 strain (AID 165);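 also: 0% = growth equal to vehicle treated cultures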; conditions: S. cerevisiae cln2 rad14 strain, stronger effect = higher value
Procedure, shortened: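 Yeast strain cln2 rad14, bearing defects in cell cycle control and DNA repair, serves as the test system; values reflect growth inhibition compared with vehicle.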

[5] = NCI Yeast Anticancer Drug Screen. Data for the bub3 strain (AID 167); conditions: S. cerevisiae bub3 mutant strain, stronger effect = higher value
Procedure, shortened: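 Part of a panel of yeast mutants defective in DNA damage repair or cell cycle regulation. Each strain is grown with compound, and inhibition is calculated relative to solvent-treated cultures.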

[6] = NCI Yeast Anticancer Drug Screen. Data for the mlh1 rad18 strain (AID 175); conditions: S. cerevisiae mlh1 rad18 strain growth inhibition, stronger effect = higher value
Procedure, shortened: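 Steps: expose repair-defective yeast to compound; measure growth; express inhibition against vehicle-treated controls.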

[7] = at 5.0 µM (retest, dose inferred, filed as 0.5)
[8] = at 50.0 µM (retest, dose inferred, filed as 5.0)

Row | SMILES | growth inhibition [1, 7] [%] | growth inhibition [1, 8] | growth inhibition ([1]; at 50.0 µM) [%] | growth inhibition [2, 7] [%] | growth inhibition [2, 8] | growth inhibition ([2]; at 50.0 µM) [%] | growth inhibition [3, 7] [%] | growth inhibition [3, 8] | growth inhibition ([3]; at 50.0 µM) | growth inhibition [4, 7] [%] | growth inhibition [4, 8] | growth inhibition ([4]; at 50.0 µM) [%] | growth inhibition [5, 7] [%] | growth inhibition [5, 8] | growth inhibition ([5]; at 50.0 µM) | growth inhibition [6, 7] [%] | growth inhibition [6, 8] | growth inhibition ([6]; at 50.0 µM) [%]
1 | CCCCCCCCCN1CCNC1=S | -5 | 63% | 38.9 | -7 | 30% | -10.4 | 6 | 60% | 71% (active) | -18 | 40% | 0.9 | 34 | 80% (active) | 54.3% | 0 | 61% | 49.5
2 | O=c1c2cc(Br)ccc2ncn1COCc1ccccc1 | 21 | 20% | 7.3 | 11 | 11% | -4.1 | 21 | 19% | 87.2% (active) | 24 | -12% | 54 | 15 | -21% | 83.5% (active) | 27 | 24% | 43.3
3 | CCOC(=O)c1[nH]cnc1/N=N/c1nc(O)c(C#N)[nH]1 | 8 | 98% (active) | -5.65 | 3 | 99% (active) | 9.8 | -13 | 99% (active) | 6% | 6 | 99% (active) | 0.85 | -4 | 99% (active) | 1.55% | -6 | 99% (active) | -1.95
4 | N#CC(C(=O)C(=O)Nc1cccc(C(F)(F)F)c1)c1ccccc1 (configuration not stated) | -23 | 90% (active) | -23.1 | -12 | 76% (active) | 10.2 | -19 | 75% (active) | 16.6% | -9 | 90% (active) | -20.7 | -10 | 94% (active) | 6.55% | 34 | 83% (active) | 12.7
